Reference: PubChem BioAssay (NCI)
The panel holds about 79,000 compounds, 15% with a hit somewhere; the sample as a whole holds those more often. Activity calls are given as the source filed them. Rule as the data show it: active = growth inhibition above about 70%; inactive = the rest.

Experiment: NCI Yeast Anticancer Drug Screen. Data for the mec2-1 strain (AID 157)
Conditions: S. cerevisiae mec2-1 strain, at 50.0 µM (retest, dose inferred, filed as 5.0), stronger effect = higher value
In short: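 Readout is yeast growth inhibition, normalised to vehicle-treated controls, in the mec2-1 strain exposed to compound.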

Compound | growth inhibition
O=C1c2ccccc2C(=O)c2sc(Nc3cc(Cl)ccc3Cl)nc21 | 99% (active)
OCC(c1ccccc1)c1ccccc1 | 6% (inactive)
CN(C)c1nc(=NCc2ccco2)ss1 | 53% (inactive)
C/C=C\C=N\NC(N)=S | 5% (inactive)
O=C(/C=N/O)c1c(-c2ccccc2)[nH]c(-c2ccccc2)c1-c1ccccc1 | 77% (active)
Cc1c2ccccc2c(CO)c2cc(F)c3ccccc3c12 | 99% (active)
O=C(O)Cc1cccc2c(=O)c3cccc([N+](=O)[O-])c3[nH]c12 | 83% (active)
Cc1ccc(SC2=C(N(C)C)C(=O)c3ccccc3C2=O)cc1 | 94% (active)
O=C1C(Cl)=C(Cl)C(=O)c2cc(Cl)c(Cl)cc21 | 99% (active)
CC1=C(C2CO2)C(=O)C(C)=C(C2CO2)C1=O (stereo not given) | 100% (active)
CCc1cc(CC)c(-c2ccco2)c(COC(=O)NC)c1 | 64% (inactive)
COC(=O)C(=O)N(c1cc(C)ccc1C)c1cc(C)ccc1C | 73% (active)
COC1=CC(=O)c2c(O)c3c(c(O)c2C1=O)C=C(C)OC3O (stereo not given) | 31% (inactive)
O=[N+]([O-])c1ccccc1NCCO | 0% (inactive)
CCCCCCCCCCCCCCCC[N+](C)(C)CC(=O)O | 98% (active)
S=C(SSSSC(=S)N1CCCCC1)N1CCCCC1 | 95% (active)
COC(O)C12OC3CO[Si](C(C)C)(C(C)C)O[Si](C(C)C)(C(C)C)OC3C1Oc1nc(=O)ccn12 (stereo not given) | 99% (active)
O=C(O)c1ccccc1C(c1ccccc1)c1ccccc1 | 44% (inactive)
OC(OC/C(I)=C(/I)COC(O)C(Cl)(Cl)Cl)C(Cl)(Cl)Cl (stereo not given) | 94% (active)
COC(C)(C)[C@@H]1CCCN1C1=C(C)C(=O)OC1 | 99% (active)

Compound | growth inhibition
COc1ccc(-c2nc(C)[nH]c(=O)c2Cc2c(O)ccc3ccccc23)cc1 | 4% (inactive)
C1CCC(CCNCCC2CCCCC2)CC1 | 99% (active)
CC1=C(C)C1[N+](=O)[O-] | 97% (active)
COc1ccc2c(c1)OC(c1ccccc1O)CC2=O (stereo not given) | -30% (inactive)
CCN(CC)c1ccc(NC(CC(O)c2ccccc2)c2ccccc2)cc1 (stereo not given) | -1% (inactive)
COc1cc(/C=C/C(=O)c2ccc3ccccc3c2)cc(OC)c1OC | 44% (inactive)
C=CC(=C)OC | 0% (inactive)
O=C1OC(=O)c2ccc([N+](=O)[O-])c3cccc1c23 | 9% (inactive)
CCCOC(=O)CSC#N | 98% (active)
CCCCN(CCCC)CCCCCCNc1cc(OC)cc2cccnc12 | 14% (inactive)
CN1C(Cl)=NS(=O)(=O)c2ccccc21 | 19% (inactive)
COc1cc(C(=O)CBr)c2ccc(Cl)cc2n1 | 98% (active)
CCCCCCCCCCCCCCCC(=O)N(CCCN(CC)CC)C(C)CCCN(CC)CC (stereo not given) | 99% (active)
CC1(c2ccccc2)OC1C(=O)N(c1ccccc1)c1ccccc1 (stereo not given) | 99% (active)
CCCCCCCNC1CCCc2cc(OC)ccc21 (stereo not given) | 31% (inactive)
Cc1ccc(S(=O)(=O)NCCSCCSCCNS(=O)(=O)c2ccc(C)cc2)cc1 | -8% (inactive)
COc1ccc(C2C3CCCC(C(c4ccc(OC)cc4)N2C)C32NC(=O)NC2=O)cc1 (stereo not given) | 98% (active)
CC(C)OC1=C(Cl)C(=O)c2c(cccc2[N+](=O)[O-])C1=O | 100% (active)
COC(=O)c1nnn(-c2ccc(Cl)cc2Cl)c1C(=O)c1ccc(Cl)c(Cl)c1 | 99% (active)
O=Cc1cc2c(s1)C(=O)c1sccc1C2=O | 99% (active)

Same assay, conditions: S. cerevisiae mec2-1 strain, at 50.0 µM, stronger effect = higher value

Compound | growth inhibition
O=C1c2ccccc2C(=O)c2sc(Nc3cc(Cl)ccc3Cl)nc21 | 88.2% (active)
OCC(c1ccccc1)c1ccccc1 | 54.5% (inactive)
CN(C)c1nc(=NCc2ccco2)ss1 | 2.3% (inactive)
C/C=C\C=N\NC(N)=S | 83.7% (active)
O=C(/C=N/O)c1c(-c2ccccc2)[nH]c(-c2ccccc2)c1-c1ccccc1 | 77.8% (active)
Cc1c2ccccc2c(CO)c2cc(F)c3ccccc3c12 | 34% (inactive)
O=C(O)Cc1cccc2c(=O)c3cccc([N+](=O)[O-])c3[nH]c12 | 58% (inactive)
Cc1ccc(SC2=C(N(C)C)C(=O)c3ccccc3C2=O)cc1 | 14.1% (inactive)
O=C1C(Cl)=C(Cl)C(=O)c2cc(Cl)c(Cl)cc21 | 84% (active)
CC1=C(C2CO2)C(=O)C(C)=C(C2CO2)C1=O (stereo not given) | 99.5% (active)
CCc1cc(CC)c(-c2ccco2)c(COC(=O)NC)c1 | 94.2% (active)
COC(=O)C(=O)N(c1cc(C)ccc1C)c1cc(C)ccc1C | 95.3% (active)
COC1=CC(=O)c2c(O)c3c(c(O)c2C1=O)C=C(C)OC3O (stereo not given) | 88% (active)
O=[N+]([O-])c1ccccc1NCCO | -5.65% (inactive)
CCCCCCCCCCCCCCCC[N+](C)(C)CC(=O)O | 1.2% (inactive)
S=C(SSSSC(=S)N1CCCCC1)N1CCCCC1 | 19.9% (inactive)
COC(O)C12OC3CO[Si](C(C)C)(C(C)C)O[Si](C(C)C)(C(C)C)OC3C1Oc1nc(=O)ccn12 (stereo not given) | 91.7% (active)
O=C(O)c1ccccc1C(c1ccccc1)c1ccccc1 | 65.2% (inactive)
OC(OC/C(I)=C(/I)COC(O)C(Cl)(Cl)Cl)C(Cl)(Cl)Cl (stereo not given) | 96.9% (active)
COC(C)(C)[C@@H]1CCCN1C1=C(C)C(=O)OC1 | 69.3% (inactive)

Compound | growth inhibition
COc1ccc(-c2nc(C)[nH]c(=O)c2Cc2c(O)ccc3ccccc23)cc1 | 10.3% (inactive)
C1CCC(CCNCCC2CCCCC2)CC1 | 97.5% (active)
CC1=C(C)C1[N+](=O)[O-] | 79.8% (active)
COc1ccc2c(c1)OC(c1ccccc1O)CC2=O (stereo not given) | 24.1% (inactive)
CCN(CC)c1ccc(NC(CC(O)c2ccccc2)c2ccccc2)cc1 (stereo not given) | 5.8% (inactive)
COc1cc(/C=C/C(=O)c2ccc3ccccc3c2)cc(OC)c1OC | 11.3% (inactive)
C=CC(=C)OC | 20.3% (inactive)
O=C1OC(=O)c2ccc([N+](=O)[O-])c3cccc1c23 | 51.6% (inactive)
CCCOC(=O)CSC#N | 98% (active)
CCCCN(CCCC)CCCCCCNc1cc(OC)cc2cccnc12 | 98.6% (active)
CN1C(Cl)=NS(=O)(=O)c2ccccc21 | -5.6% (inactive)
COc1cc(C(=O)CBr)c2ccc(Cl)cc2n1 | 69.2% (inactive)
CCCCCCCCCCCCCCCC(=O)N(CCCN(CC)CC)C(C)CCCN(CC)CC (stereo not given) | 71.9% (active)
CC1(c2ccccc2)OC1C(=O)N(c1ccccc1)c1ccccc1 (stereo not given) | 85% (active)
CCCCCCCNC1CCCc2cc(OC)ccc21 (stereo not given) | 70.5% (active)
Cc1ccc(S(=O)(=O)NCCSCCSCCNS(=O)(=O)c2ccc(C)cc2)cc1 | 92.2% (active)
COc1ccc(C2C3CCCC(C(c4ccc(OC)cc4)N2C)C32NC(=O)NC2=O)cc1 (stereo not given) | 98% (active)
CC(C)OC1=C(Cl)C(=O)c2c(cccc2[N+](=O)[O-])C1=O | 99.1% (active)
COC(=O)c1nnn(-c2ccc(Cl)cc2Cl)c1C(=O)c1ccc(Cl)c(Cl)c1 | 95.5% (active)
O=Cc1cc2c(s1)C(=O)c1sccc1C2=O | 91.8% (active)
